Experimental data taken from the supplement of paper PMC10849652.
About 7,900 targets were measured; listed, in parts, are those with a hit and a random draw of the rest. About 0.6% of all pairs of compound and target were hits. Unmarked numbers belong to inactive results.

Columns and labels:
Test in all cases: log2 fold change, soluble protein after heating vs DMSO (PISA); higher = thermal stabilisation; K562 cells, 10 uM, 30 min; active = over 0.2 and 3.5 SD of the protein, either way, in both replicates (recomputed)
[1] = compound: CC1=C(SC2=C1C(=N[C@H](C3=NN=C(N32)C)CC(=O)N)C4=CC=C(C=C4)Cl)C
Method in brief: (§1)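 Values are thermal stability changes relative to control samples and are taken from duplicates. They are stated as log2 fold changes. Before quantification by TMTpro 16plex LC-MS/MS with equalised channel sums, K562 cells at 2×10^6 cells/mL were treated with 10 μM compound for 30 min, heated in aliquots for 3 min across 48°C-58°C, pooled, extracted in PBS with 0.5% NP-40 at 4°C, and centrifuged at 21,000xg for 90 min to give the soluble supernatant.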

[2] = compound: CC1=C2C(=CC=C1)N=C(N(C2=O)C3=CC=CC=C3C)CN4C=NC5=C(N=CN=C54)N
Method in brief: as §1

[3] = compound: Cc1sc2c(c1C)C(c1ccc(Cl)cc1)=N[C@@H](CC(=O)OC(C)(C)C)c1nnc(C)n1-2
Method in brief: as §1

[4] = compound: c1ccc([C@@H]2C[C@H]2NC2CCNCC2)cc1
Method in brief: as §1

[5] = compound: C1=CC=C(C=C1)[C@H](COC2=CC3=C(C=C2)NC(=O)N3)NC(=O)C4=CC=CN(C4=O)CC5=CC(=C(C=C5)F)F
Method in brief: as §1

UniProt Q86X29, sequence (Q86X29 whole entry, looked up): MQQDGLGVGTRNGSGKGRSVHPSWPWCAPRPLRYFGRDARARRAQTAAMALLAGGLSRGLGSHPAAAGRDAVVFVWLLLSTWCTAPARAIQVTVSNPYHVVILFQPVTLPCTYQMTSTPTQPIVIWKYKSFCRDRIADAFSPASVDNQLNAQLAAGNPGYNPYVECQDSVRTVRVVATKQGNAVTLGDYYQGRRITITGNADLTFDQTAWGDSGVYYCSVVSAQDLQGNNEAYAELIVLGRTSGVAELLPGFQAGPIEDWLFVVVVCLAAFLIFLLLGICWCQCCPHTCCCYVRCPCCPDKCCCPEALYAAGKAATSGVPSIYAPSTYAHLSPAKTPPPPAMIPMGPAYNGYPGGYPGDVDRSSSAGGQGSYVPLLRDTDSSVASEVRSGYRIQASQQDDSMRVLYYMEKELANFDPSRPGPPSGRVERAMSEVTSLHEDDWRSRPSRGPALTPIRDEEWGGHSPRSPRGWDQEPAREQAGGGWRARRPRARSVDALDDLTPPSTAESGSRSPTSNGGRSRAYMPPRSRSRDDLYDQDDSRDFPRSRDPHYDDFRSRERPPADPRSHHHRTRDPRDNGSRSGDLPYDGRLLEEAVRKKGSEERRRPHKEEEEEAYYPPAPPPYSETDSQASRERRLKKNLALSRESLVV
UniProt Q9NVC6, sequence (Q9NVC6 whole entry, looked up): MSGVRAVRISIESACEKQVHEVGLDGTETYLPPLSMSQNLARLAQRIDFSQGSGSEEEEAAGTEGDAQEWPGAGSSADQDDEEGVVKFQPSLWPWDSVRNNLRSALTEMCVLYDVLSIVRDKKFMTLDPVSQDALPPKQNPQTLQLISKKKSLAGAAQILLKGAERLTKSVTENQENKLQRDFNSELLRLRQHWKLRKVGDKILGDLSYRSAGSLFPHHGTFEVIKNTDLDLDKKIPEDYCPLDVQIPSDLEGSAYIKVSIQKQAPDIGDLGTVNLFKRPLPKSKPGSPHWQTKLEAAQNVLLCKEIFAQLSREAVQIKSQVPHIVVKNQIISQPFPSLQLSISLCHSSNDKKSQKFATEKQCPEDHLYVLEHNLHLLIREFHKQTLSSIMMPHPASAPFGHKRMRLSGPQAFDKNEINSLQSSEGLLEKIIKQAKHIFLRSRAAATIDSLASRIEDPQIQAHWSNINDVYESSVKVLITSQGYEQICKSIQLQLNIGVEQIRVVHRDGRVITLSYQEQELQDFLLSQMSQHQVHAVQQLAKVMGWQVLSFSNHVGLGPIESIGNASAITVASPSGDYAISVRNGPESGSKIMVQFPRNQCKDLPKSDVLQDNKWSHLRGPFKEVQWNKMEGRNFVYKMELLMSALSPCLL
UniProt Q6NUT3, sequence (Q6NUT3 whole entry, looked up): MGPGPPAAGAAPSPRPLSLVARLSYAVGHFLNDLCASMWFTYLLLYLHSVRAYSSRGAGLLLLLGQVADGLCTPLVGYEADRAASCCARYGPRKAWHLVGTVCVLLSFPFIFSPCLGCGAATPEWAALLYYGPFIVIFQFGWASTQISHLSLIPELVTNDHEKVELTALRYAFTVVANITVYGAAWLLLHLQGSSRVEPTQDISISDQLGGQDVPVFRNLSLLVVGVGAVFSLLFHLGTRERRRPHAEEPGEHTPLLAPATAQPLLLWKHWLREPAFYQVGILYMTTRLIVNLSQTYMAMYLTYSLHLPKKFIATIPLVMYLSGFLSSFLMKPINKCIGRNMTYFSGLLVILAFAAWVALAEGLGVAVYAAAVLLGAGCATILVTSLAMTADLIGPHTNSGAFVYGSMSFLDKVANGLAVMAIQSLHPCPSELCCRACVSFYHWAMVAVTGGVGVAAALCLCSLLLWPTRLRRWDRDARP
UniProt O60291, sequence (O60291 whole entry, looked up): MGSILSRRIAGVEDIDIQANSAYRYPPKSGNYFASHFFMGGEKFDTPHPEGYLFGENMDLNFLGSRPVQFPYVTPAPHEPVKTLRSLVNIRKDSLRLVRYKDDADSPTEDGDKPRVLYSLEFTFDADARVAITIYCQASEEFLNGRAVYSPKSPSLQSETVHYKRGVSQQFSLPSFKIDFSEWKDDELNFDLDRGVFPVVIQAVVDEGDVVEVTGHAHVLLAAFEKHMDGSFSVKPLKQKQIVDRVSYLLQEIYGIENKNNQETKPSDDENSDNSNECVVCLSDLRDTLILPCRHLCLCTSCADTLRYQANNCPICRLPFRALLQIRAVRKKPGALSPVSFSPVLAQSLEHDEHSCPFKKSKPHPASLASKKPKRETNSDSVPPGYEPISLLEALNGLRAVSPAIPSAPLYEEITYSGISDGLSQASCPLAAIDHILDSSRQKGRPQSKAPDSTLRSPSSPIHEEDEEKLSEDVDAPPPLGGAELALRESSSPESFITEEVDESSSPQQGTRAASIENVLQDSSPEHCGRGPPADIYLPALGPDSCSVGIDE
UniProt Q08334, sequence (Q08334 whole entry, looked up): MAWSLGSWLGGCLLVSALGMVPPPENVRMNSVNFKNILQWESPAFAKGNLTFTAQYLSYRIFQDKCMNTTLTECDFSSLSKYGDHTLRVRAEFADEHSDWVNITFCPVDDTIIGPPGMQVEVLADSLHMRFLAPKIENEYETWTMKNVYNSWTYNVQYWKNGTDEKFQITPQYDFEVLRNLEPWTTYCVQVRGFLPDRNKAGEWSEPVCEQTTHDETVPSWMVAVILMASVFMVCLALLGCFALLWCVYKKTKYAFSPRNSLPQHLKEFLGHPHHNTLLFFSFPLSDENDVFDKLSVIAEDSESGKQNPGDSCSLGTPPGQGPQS
UniProt Q9Y5V3, sequence (Q9Y5V3 whole entry, looked up): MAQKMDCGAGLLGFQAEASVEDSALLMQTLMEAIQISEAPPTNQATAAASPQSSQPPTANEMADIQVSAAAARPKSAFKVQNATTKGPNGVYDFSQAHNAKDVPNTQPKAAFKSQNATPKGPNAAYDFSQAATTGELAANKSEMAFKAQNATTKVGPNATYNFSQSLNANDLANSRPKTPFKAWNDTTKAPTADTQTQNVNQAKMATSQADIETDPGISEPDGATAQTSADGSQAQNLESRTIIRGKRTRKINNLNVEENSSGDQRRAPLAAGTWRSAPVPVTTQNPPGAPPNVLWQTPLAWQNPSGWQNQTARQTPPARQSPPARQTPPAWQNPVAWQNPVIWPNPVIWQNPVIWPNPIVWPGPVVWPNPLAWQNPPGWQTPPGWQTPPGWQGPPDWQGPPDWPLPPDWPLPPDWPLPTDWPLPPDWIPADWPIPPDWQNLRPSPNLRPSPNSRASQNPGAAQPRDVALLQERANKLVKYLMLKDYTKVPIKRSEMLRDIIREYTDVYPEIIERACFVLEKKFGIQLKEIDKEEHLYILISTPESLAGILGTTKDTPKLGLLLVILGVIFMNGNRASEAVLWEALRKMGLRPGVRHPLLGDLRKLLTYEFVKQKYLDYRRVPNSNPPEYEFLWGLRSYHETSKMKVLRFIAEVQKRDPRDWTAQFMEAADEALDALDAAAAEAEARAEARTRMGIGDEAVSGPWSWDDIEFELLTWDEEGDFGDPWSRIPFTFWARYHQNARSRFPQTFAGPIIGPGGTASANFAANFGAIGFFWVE
UniProt Q12851, sequence (Q12851 whole entry, looked up): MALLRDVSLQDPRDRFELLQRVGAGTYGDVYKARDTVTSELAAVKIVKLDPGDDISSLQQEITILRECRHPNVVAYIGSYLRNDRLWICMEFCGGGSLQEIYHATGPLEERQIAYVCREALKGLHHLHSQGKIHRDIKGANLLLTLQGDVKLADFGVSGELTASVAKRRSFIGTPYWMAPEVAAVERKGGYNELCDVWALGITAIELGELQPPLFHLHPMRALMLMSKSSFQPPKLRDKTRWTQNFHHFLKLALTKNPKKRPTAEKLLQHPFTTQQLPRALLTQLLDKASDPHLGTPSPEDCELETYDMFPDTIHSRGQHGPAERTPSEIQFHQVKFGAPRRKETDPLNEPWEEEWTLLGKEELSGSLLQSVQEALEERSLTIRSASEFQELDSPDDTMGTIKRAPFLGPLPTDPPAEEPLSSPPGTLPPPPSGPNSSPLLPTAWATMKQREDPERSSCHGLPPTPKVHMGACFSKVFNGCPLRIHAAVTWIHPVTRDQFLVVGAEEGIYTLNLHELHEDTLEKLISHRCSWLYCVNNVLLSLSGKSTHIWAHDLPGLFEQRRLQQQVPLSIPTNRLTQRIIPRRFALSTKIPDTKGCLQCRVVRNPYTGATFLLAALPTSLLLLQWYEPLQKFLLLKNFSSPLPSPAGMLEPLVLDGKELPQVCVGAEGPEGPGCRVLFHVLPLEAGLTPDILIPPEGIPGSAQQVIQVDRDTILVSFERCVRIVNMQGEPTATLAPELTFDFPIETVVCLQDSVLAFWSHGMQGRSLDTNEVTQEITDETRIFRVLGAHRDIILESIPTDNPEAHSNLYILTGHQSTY
UniProt P55082, sequence (P55082 whole entry, looked up): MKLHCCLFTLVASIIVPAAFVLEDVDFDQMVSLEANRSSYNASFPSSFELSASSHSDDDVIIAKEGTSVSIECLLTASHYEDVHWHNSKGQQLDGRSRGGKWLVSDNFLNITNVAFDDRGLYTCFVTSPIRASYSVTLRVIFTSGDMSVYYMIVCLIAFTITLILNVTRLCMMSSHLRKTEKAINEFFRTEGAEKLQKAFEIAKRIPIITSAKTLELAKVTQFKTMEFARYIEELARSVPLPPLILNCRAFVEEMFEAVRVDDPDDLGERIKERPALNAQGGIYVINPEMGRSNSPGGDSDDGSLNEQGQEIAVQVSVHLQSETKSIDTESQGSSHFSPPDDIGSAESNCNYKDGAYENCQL
UniProt Q15759, sequence (Q15759 whole entry, looked up): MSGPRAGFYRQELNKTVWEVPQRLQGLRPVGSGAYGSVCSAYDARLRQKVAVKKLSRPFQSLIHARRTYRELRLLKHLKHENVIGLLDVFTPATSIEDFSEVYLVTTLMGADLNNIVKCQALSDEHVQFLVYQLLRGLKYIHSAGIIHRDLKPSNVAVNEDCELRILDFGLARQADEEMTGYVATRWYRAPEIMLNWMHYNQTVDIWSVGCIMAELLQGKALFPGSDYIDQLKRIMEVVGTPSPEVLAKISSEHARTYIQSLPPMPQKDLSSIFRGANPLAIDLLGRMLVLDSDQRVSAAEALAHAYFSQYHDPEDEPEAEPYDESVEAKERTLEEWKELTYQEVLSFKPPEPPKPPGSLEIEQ

Row | Target | log2 fold change [1] | log2 fold change [2] | log2 fold change [3] | log2 fold change [4] | log2 fold change [5]
1 | MED17 (UniProt Q9NVC6) | -0.031 | 0.038 | 0.032 | -0.011 | 
2 | MFSD12 isoform 3 (UniProt Q6NUT3) | 0.026 |  | -0.129 | 0.135 | 
3 | IL10RB (UniProt Q08334) |  | -0.149 | 0.029 |  | -0.081
4 | MCOLN3 (UniProt Q8TDD5) |  |  | 0.039 |  | -0.075
5 | LRRCC1 (UniProt Q9C099) |  |  | 0.046 |  | 
6 | MFAP3 (UniProt P55082) |  | 0.25 | -0.155 |  | 0.007
7 | KIF1B isoform 3 (UniProt O60333) |  | -0.246 |  |  | 
8 | MELK (UniProt Q14680) | -0.057 |  | 0.197 | -0.057 | 0.044
9 | MGRN1 isoform 2 (UniProt O60291) | -0.004 |  | 0.036 | 0.086 | -0.088
10 | MAGED1 isoform 2 (UniProt Q9Y5V3) | 0.031 | 0.148 |  | -0.01 | 
11 | LSR isoform 3 (UniProt Q86X29) | -0.073 |  | -0.067 | -0.101 | 
12 | MAP2K5 (UniProt Q13163) | 0.053 |  |  | -0.034 | 
13 | LSR (UniProt M0QZL9) |  | 0.054 |  |  | 
14 | MAN2B2 (UniProt Q9Y2E5) |  | 0.096 | 0.074 |  | 0.097
15 | MAP4K2 (UniProt Q12851) | 0.063 |  | -0.057 | 0 | -0.08
16 | IKZF1 (UniProt R9R4D9) | 0.08 |  | 0.039 | -0.159 | 
17 | MAPK11 (UniProt Q15759) |  |  | -0.014 |  | 
